In the supplement of paper PMC9262897, “Low-cost anti-mycobacterial drug discovery using engineered E. coli” (Nature Communications, 2022):
Where a name gives a salt, the structure may show the parent alone. ± gives the standard deviation of the averaged measurements.

Key:
Experiment in all cases: growth (OD600 after 10 h); higher = more growth (less inhibition)
[1] = test system: E. coli TESEC Alr+ wild-type control; conditions: compound 0.1 mM; raw OD600 reference: median of DMSO wells 0.241, cell-free background 0.041
Procedure: (§1)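 TESEC Mtb Alr E. coli, or the Alr+ wild-type control, in 384-well plates with Prestwick library compounds at 0.1 mM and 1% DMSO, across arabinose induction levels of 1E3 to 1E7 nM. Growth is read as OD600 after 10 h at 37 °C in triplicate biological replicates.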

E. coli TESEC Mtb Alr [2] = conditions: compound 0.1 mM
Procedure: as §1

E. coli TESEC Mtb Asd = conditions: compound 0.1 mM
Procedure: (§2)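 TESEC E. coli strains in which the native enzyme is deleted and replaced by arabinose-inducible Mtb Asd, DapB, CysH or TrpD, each grown in its selective medium. Strains were screened against the Prestwick library at 0.1 mM and 1% DMSO in 384-well format at low and high arabinose induction. Growth is read as OD600 after 10 h in triplicate.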

E. coli TESEC Mtb DapB = conditions: compound 0.1 mM
Procedure: as §2

[3] = test system: E. coli TESEC Alr+ wild-type control; conditions: compound 0.1 mM; raw OD600 reference: median of DMSO wells 0.49, cell-free background 0.052
Procedure: (§3)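 TESEC Mtb Alr E. coli (ΔaraC ΔtolC ΔentC Δalr ΔdadX, arabinose-inducible Mtb Alr) or the Alr+ wild-type control strain, grown in defined M9-fructose medium without D-alanine in 96-well plates with Prestwick library compounds at 0.1 mM and 1% DMSO. Low Alr induction is 0.1 µM arabinose and high induction is 10 mM arabinose.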

E. coli TESEC Mtb Alr [4] = conditions: compound 0.1 mM; remark: listed apart in the source
Procedure: as §3

[5] = arabinose 1000 nM, raw OD600 reference: median of DMSO wells 0.294, cell-free background 0.041
[6] = arabinose 10000 nM, raw OD600 reference: median of DMSO wells 0.264, cell-free background 0.041
[7] = arabinose 100000 nM, raw OD600 reference: median of DMSO wells 0.201, cell-free background 0.041
[8] = arabinose 1000000 nM, raw OD600 reference: median of DMSO wells 0.193, cell-free background 0.041
[9] = arabinose 10000000 nM, raw OD600 reference: median of DMSO wells 0.146, cell-free background 0.041
[10] = arabinose induction (level): High, raw OD600 reference: median of DMSO wells 0.331, cell-free background 0.041
[11] = arabinose induction (level): Low, raw OD600 reference: median of DMSO wells 0.417, cell-free background 0.041
[12] = arabinose induction (level): High, raw OD600 reference: median of DMSO wells […], cell-free background 0.041
[13] = arabinose induction (level): Low, raw OD600 reference: median of DMSO wells 0.227, cell-free background 0.041
[14] = arabinose 100 nM, raw OD600 reference: median of DMSO wells 0.413, cell-free background 0.052
[15] = arabinose 10000000 nM, raw OD600 reference: median of DMSO wells […], cell-free background 0.052

Compound	growth [1]	growth (E. coli TESEC Mtb Alr [2]; [5])	growth (E. coli TESEC Mtb Alr [2]; [6])	growth (E. coli TESEC Mtb Alr [2]; [7])	growth (E. coli TESEC Mtb Alr [2]; [8])	growth (E. coli TESEC Mtb Alr [2]; [9])	growth (E. coli TESEC Mtb Asd; [10])	growth (E. coli TESEC Mtb Asd; [11])	growth (E. coli TESEC Mtb DapB; [12])	growth (E. coli TESEC Mtb DapB; [13])	growth [3]	growth (E. coli TESEC Mtb Alr [4]; [14])	growth (E. coli TESEC Mtb Alr [4]; [15])
CCN(CC)CCNC(=O)COc1ccc(OC)cc1 [Mefexamide hydrochloride]	0.24 ± 0.0042	0.285 ± 0.019	0.2683 ± 0.0018	0.196 ± 0.01	0.182 ± 0.0058	0.143 ± 0.0038	0.304 ± 0.1	0.411 ± 0.013	0.225 ± 0.041	0.227 ± 0.026	0.501 ± 0.067	0.421 ± 0.0097	0.343 ± 0.0047
Cc1cc(CC(=O)O)n(C)c1C(=O)c1ccc(Cl)cc1 [Zomepirac sodium salt]	0.22 ± 0.0032	0.261 ± 0.022	0.239 ± 0.0082	0.16 ± 0.0043	0.1938 ± 0.0017	0.121 ± 0.0027	0.473 ± 0.13	0.295 ± 0.069	0.187 ± 0.0096	0.247 ± 0.038	0.476 ± 0.083	0.392 ± 0.014	0.3428 ± 0.0013
CCN(CC)Cc1cc(Nc2ccnc3cc(Cl)ccc23)ccc1O [Amodiaquin dihydrochloride dihydrate]	0.16 ± 0.0068	0.229 ± 0.0059	0.269 ± 0.003	0.181 ± 0.0097	0.102 ± 0.0085	0.203 ± 0.0054	0.179 ± 0.011	0.387 ± 0.051	0.209 ± 0.017	0.28 ± 0.06	0.527 ± 0.047	0.4131 ± 0.00099	0.322 ± 0.0054
Cn1cnc2c1c(=O)[nH]c(=O)n2C [Theobromine]	0.255 ± 0.0061	0.313 ± 0.018	0.289 ± 0.015	0.218 ± 0.02	0.189 ± 0.0034	0.155 ± 0.011	0.483 ± 0.0089	0.454 ± 0.03	0.206 ± 0.008	0.249 ± 0.036	0.461 ± 0.015	0.404 ± 0.014	0.365 ± 0.022
NS(=O)(=O)c1cc2c(cc1C(F)(F)F)NC(Cc1ccccc1)NS2(=O)=O (stereo not drawn) [Bendroflumethiazide]	0.233 ± 0.0098	0.301 ± 0.0067	0.261 ± 0.0081	0.219 ± 0.015	0.162 ± 0.005	0.154 ± 0.0047	0.459 ± 0.046	0.451 ± 0.035	0.217 ± 0.017	0.268 ± 0.0034	0.487 ± 0.035	0.403 ± 0.012	0.298 ± 0.016
N=C(N)NC(=N)NCCc1ccccc1 [Phenformin hydrochloride]	0.2497 ± 0.002	0.279 ± 0.014	0.274 ± 0.0079	0.2 ± 0.02	0.186 ± 0.0089	0.137 ± 0.0039	0.378 ± 0.07	0.405 ± 0.067	0.203 ± 0.0056	0.211 ± 0.012	0.469 ± 0.053	0.416 ± 0.0069	0.3729 ± 0.003
Cc1cccc(C)c1OCC(C)N (stereo not drawn) [Mexiletine hydrochloride]	0.225 ± 0.0049	0.276 ± 0.0054	0.262 ± 0.0058	0.223 ± 0.038	0.171 ± 0.0031	0.143 ± 0.0056	0.348 ± 0.076	0.397 ± 0.033	0.2 ± 0.013	0.288 ± 0.071	0.399 ± 0.005	0.4 ± 0.015	0.352 ± 0.015
CN1CCN(c2c(F)cc3c(=O)c(C(=O)O)cn(CCF)c3c2F)CC1 [Fleroxacin]	0.0517 ± 0.002	0.04717 ± 0.00045	0.0416 ± 0.0006	0.0505 ± 0.0014	0.0445 ± 0.00081	0.0554 ± 0.00072	0.0848 ± 0.0081	0.0766 ± 0.014	0.0682 ± 0.001	0.0599 ± 0.003	0.0565 ± 0.002	0.0555 ± 0.0013	0.05217 ± 5.8e-05
N=C(N)NCC1COC2(CCCCC2)O1 (stereo not drawn) [Guanadrel sulfate]	0.241 ± 0.0075	0.296 ± 0.0091	0.258 ± 0.0067	0.204 ± 0.017	0.183 ± 0.0022	0.138 ± 0.0046	0.363 ± 0.079	0.368 ± 0.036	0.22 ± 0.023	0.227 ± 0.039	0.635 ± 0.012	0.406 ± 0.013	0.324 ± 0.012
CN(CCOc1ccc(NS(C)(=O)=O)cc1)CCc1ccc(NS(C)(=O)=O)cc1 [Dofetilide]	0.209 ± 0.0043	0.28 ± 0.0052	0.253 ± 0.008	0.171 ± 0.016	0.173 ± 0.0041	0.133 ± 0.0023	0.213 ± 0.019	0.336 ± 0.076	0.229 ± 0.041	0.241 ± 0.032	0.589 ± 0.053	0.427 ± 0.0089	0.318 ± 0.0084
CCCC(C(=O)OCCN(CC)CC)(c1ccccc1)c1ccccc1 [Proadifen hydrochloride]	0.0491 ± 0.0002	0.04737 ± 0.00042	0.04077 ± 0.00038	0.0496 ± 0.0007	0.04163 ± 0.00032	0.04523 ± 0.00015	0.0541 ± 0.001	0.0665 ± 0.012	0.126 ± 0.0053	0.129 ± 0.0055	0.0545 ± 0.001	0.319 ± 0.17	0.0643 ± 0.01
CC(C)(Sc1cc(C(C)(C)C)c(O)c(C(C)(C)C)c1)Sc1cc(C(C)(C)C)c(O)c(C(C)(C)C)c1 [Probucol]	0.248 ± 0.0044	0.298 ± 0.014	0.259 ± 0.0043	0.236 ± 0.028	0.172 ± 0.0035	0.173 ± 0.02	0.344 ± 0.1	0.408 ± 0.093	0.207 ± 0.014	0.22 ± 0.016	0.583 ± 0.039	0.407 ± 0.0098	0.366 ± 0.015
CC(=O)Nc1c(I)c(NC(C)=O)c(I)c(C(=O)O)c1I [Diatrizoic acid dihydrate]	0.234 ± 0.0051	0.285 ± 0.0023	0.255 ± 0.0056	0.191 ± 0.017	0.213 ± 0.0043	0.131 ± 0.01	0.297 ± 0.043	0.326 ± 0.053	0.197 ± 0.013	0.235 ± 0.023	0.537 ± 0.08	0.424 ± 0.011	0.348 ± 0.0074
NC1CCN(c2c(F)cc3c(=O)c(C(=O)O)cn(C4CC4)c3c2Cl)C1 (stereo not drawn) [Clinafloxacin]	0.0416 ± 0.0001	0.0399 ± 0.00042	0.0399 ± 0.00047	0.0418 ± 0.0019	0.03957 ± 5.8e-05	0.04037 ± 0.00015	0.0476 ± 0.0014	0.0476 ± 0.0014	0.0489 ± 0.0013	0.0481 ± 0.00067	0.05277 ± 0.00038	0.05347 ± 0.0004	0.0504 ± 0.00086
OCCOCCN1CCN(C(c2ccccc2)c2ccc(Cl)cc2)CC1 (stereo not drawn) [Hydroxyzine dihydrochloride]	0.142 ± 0.0048	0.202 ± 0.0073	0.243 ± 0.004	0.171 ± 0.0032	0.11 ± 0.0035	0.1214 ± 0.0011	0.164 ± 0.0026	0.27 ± 0.013	0.182 ± 0.011	0.239 ± 0.048	0.45 ± 0.02	0.421 ± 0.009	0.219 ± 0.011
O=C(c1ccc(F)cc1)C1CCN(CCn2c(=O)[nH]c3ccccc3c2=O)CC1 [Ketanserin tartrate hydrate]	0.183 ± 0.0037	0.251 ± 0.0083	0.27 ± 0.0047	0.221 ± 0.033	0.132 ± 0.0046	0.17 ± 0.0079	0.243 ± 0.075	0.393 ± 0.039	0.203 ± 0.02	0.251 ± 0.056	0.491 ± 0.043	0.407 ± 0.011	0.2801 ± 0.002
